# In PubChem BioAssay (EPA / NIEHS):
# The source made the active and inactive calls. Rule for the calls: active = hit-call score of the fitted dose curve at least 0.9, where 1 is the maximum; inactive = score below 0.9.
# Key:
# [1] = biological target: Paired box protein Pax-6 (Homo sapiens) (UniProt P26367); assay: ATG_Pax6_CIS: Attagene CIS-FACTORIAL HepG2 Assay for human Paired Box 6 (PAX6) (AID 2282956); details: HepG2 CIS-FACTORIAL PAX6 reporter transcription, RNA readout; actives raise or lower the signal
# Chain of Paired box protein Pax-6 (Homo sapiens) (P26367 whole entry, looked up): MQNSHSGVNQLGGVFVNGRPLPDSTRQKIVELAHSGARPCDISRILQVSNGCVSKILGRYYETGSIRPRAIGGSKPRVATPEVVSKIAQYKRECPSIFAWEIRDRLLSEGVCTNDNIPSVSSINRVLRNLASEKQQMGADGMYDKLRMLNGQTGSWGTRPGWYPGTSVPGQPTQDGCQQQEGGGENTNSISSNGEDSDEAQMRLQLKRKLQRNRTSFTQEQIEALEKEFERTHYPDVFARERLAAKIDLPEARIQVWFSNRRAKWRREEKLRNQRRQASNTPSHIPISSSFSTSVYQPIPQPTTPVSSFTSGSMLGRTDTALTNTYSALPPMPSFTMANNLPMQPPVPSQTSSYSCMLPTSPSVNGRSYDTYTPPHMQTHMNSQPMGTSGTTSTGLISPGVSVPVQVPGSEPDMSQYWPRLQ
# Outline: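 Multiplexed cis-reporter HepG2 system; 24 h treatment; reporter mRNA read by RT-PCR/CE fluorescence; bidirectional fit vs DMSO.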
# [2] = ATG_PXRE_CIS: Attagene CIS-FACTORIAL HepG2 Assay for human Pregnane X Receptor Element (PXRE) (AID 2282957); details: HepG2 Attagene CIS-FACTORIAL PXRE reporter, mRNA; actives raise or lower the signal
# Outline: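 HepG2 cells transiently transfected with cis-regulated multiple reporter transcription units; endogenous factor activity measured as reporter mRNA 24 h after dosing. RT-PCR, fluorescent primer extension, HpaI digestion, capillary electrophoresis; bidirectional fit versus DMSO baseline.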
# [3] = ATG_PPRE_CIS: Attagene CIS-FACTORIAL HepG2 Assay for human Peroxisome Proliferator-activated Response Element (PPRE) (AID 2282958); details: HepG2 PPRE cis-element reporter, Attagene transcription factor profiling; actives raise or lower the signal
# Outline: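 Measured endpoint: PPRE-controlled reporter mRNA, detected by RT-PCR and capillary electrophoresis fluorescence, from transiently transfected HepG2 cells 24 h after dosing. Curves fitted in both directions using DMSO baseline.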
# [4] = ATG_RORE_CIS: Attagene CIS-FACTORIAL HepG2 Assay for human RAR-related Orphan Receptor Element (RORE) (AID 2282959); details: HepG2 Attagene cis-factorial RORE reporter, mRNA; actives raise or lower the signal
# Outline: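 Transiently transfected HepG2 reporter cells were treated 24 h. Reporter transcripts were detected by RT-PCR and capillary electrophoresis, with bidirectional fitting against DMSO.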
# [5] = ATG_Sox_CIS: Attagene CIS-FACTORIAL HepG2 Assay for human SRY-box transcription factor (SOX) (AID 2282960); details: HepG2 Attagene cis-factorial SOX reporter, mRNA; actives raise or lower the signal
# Outline: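 Gain- or loss-of-signal endpoint, fitted bidirectionally with DMSO as negative control. Based on reporter mRNA from transfected HepG2 cells harvested 24 h post-treatment and quantified via RT-PCR and capillary electrophoresis.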
# [6] = biological target: Transcription factor Sp1 (Homo sapiens) (UniProt P08047); assay: ATG_Sp1_CIS: Attagene CIS-FACTORIAL HepG2 Assay for human Specificity Protein 1 (Sp1) (AID 2282961); details: HepG2 Sp1 cis-reporter transcription, actives raise or lower the signal
# Chain of Transcription factor Sp1 (Homo sapiens) (P08047 whole entry, looked up, the tested form may be a part): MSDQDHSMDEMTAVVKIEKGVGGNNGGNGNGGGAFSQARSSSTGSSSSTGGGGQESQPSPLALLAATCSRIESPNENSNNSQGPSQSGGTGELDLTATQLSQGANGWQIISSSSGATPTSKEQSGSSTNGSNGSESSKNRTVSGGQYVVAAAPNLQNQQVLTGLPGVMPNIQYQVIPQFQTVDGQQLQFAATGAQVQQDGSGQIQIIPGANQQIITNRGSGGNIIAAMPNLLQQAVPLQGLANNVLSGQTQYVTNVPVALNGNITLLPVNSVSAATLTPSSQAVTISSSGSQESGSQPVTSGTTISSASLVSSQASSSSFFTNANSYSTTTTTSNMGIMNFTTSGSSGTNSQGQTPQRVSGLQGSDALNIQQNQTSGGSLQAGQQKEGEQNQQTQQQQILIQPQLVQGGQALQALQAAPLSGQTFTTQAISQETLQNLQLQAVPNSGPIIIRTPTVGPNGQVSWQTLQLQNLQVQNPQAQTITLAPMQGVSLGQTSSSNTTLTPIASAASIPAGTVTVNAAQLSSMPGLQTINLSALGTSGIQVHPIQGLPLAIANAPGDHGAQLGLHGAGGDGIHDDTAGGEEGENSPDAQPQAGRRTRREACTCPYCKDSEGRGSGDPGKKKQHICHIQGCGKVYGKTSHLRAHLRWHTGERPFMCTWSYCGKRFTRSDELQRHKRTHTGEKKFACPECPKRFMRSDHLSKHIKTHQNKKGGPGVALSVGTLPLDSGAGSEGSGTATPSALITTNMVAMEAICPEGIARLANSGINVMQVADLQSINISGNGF
# Outline: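 Endpoint reflects endogenous Sp1 transcriptional activity, not an exogenous fusion protein: HepG2 cells with transfected cis-regulated reporters, 24 h dosing, RT-PCR/capillary electrophoresis mRNA read-out, DMSO-normalised bidirectional fit.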
# [7] = ATG_SREBP_CIS: Attagene CIS-FACTORIAL HepG2 Assay for human Sterol Regulatory Element Binding (SREBP) (AID 2282962); details: HepG2 Attagene cis-factorial SREBP reporter, mRNA; actives raise or lower the signal
# Outline: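 mRNA induction of transfected cis-promoter reporters in HepG2 cells, 24 h post-dose. Detection: RT-PCR with 6-FAM-labelled products, HpaI digest, capillary electrophoresis. DMSO served as negative control and baseline.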
# [8] = biological target: Signal transducer and activator of transcription 3 (Homo sapiens) (UniProt P40763); assay: ATG_STAT3_CIS: Attagene CIS-FACTORIAL HepG2 Assay for human Signal Transducer and Activator of Transcription 3 (STAT3) (AID 2282963); details: HepG2, Attagene cis-factorial STAT3 reporter transcription; actives raise or lower the signal
# Chain of Signal transducer and activator of transcription 3 (Homo sapiens) (P40763 whole entry, looked up): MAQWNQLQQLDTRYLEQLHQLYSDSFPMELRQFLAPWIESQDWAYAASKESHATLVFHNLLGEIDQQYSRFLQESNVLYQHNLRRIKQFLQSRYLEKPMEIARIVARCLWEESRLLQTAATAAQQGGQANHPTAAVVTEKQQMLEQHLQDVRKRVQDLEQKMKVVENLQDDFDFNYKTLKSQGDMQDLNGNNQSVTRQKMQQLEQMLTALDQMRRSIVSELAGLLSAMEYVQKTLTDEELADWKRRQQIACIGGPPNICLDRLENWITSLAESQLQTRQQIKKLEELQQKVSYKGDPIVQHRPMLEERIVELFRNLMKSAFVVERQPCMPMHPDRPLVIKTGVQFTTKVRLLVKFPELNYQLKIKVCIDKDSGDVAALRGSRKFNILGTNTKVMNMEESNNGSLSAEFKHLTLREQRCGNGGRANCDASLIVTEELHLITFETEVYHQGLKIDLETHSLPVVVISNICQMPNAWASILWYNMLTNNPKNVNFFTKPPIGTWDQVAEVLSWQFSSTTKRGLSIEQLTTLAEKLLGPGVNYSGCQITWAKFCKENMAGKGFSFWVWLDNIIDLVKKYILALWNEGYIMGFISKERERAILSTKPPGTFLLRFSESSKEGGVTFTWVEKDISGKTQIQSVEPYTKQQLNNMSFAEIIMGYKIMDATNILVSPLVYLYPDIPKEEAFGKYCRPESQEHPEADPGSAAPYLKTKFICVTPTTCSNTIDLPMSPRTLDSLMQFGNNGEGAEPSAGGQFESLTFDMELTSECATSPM
# Outline: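 Transcript-level reporter assay. HepG2 transient MRTU transfection, 24 h exposure, fluorescence detection after RT-PCR and CE; DMSO baseline.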
# [9] = ATG_TA_CIS: Attagene CIS-FACTORIAL HepG2 Assay for human TA Basal Promoter (AID 2282964); details: HepG2 Attagene CIS-factorial TA basal promoter reporter; actives raise or lower the signal
# Outline: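 Transfected HepG2, 24 h compound exposure; RNA → RT-PCR → FAM primer extension → HpaI cut → CE fluorescence. Gain/loss-of-signal fitted against DMSO negative control. Background-control readout.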
# [10] = ATG_TCF_b_cat_CIS: Attagene CIS-FACTORIAL HepG2 Assay for human T-Cell-Factor with beta-catenin (TCF/b-cat) (AID 2282965); details: HepG2 TCF/beta-catenin cis-reporter transcription, actives raise or lower the signal
# Outline: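 Using capillary electrophoresis as the read-out, labelled reporter cDNA fragments from transiently transfected HepG2 were sized and quantified. Exposure lasted 24 hours; activity in either direction was referenced to DMSO.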
Compound,outcome [1],AC50 [2],outcome [3],outcome [4],outcome [5],outcome [6],outcome [7],outcome [8],outcome [9],outcome [10],outcome [2],AC50 [1],AC50 [5],AC50 [7],AC50 [9],AC50 [10],AC50 [3],AC50 [4],AC50 [6]
COC(=O)/C=C\C(=O)O,inactive,30.7 µM (active),inactive,inactive,inactive,inactive,inactive,inactive,inactive,inactive,,,,,,,,,
COC(F)(F)C(F)(C(F)(F)F)C(F)(F)F,inactive,,inactive,inactive,inactive,inactive,inactive,inactive,inactive,inactive,inactive,,,,,,,,
CCN(CCO)c1cccc(C)c1,inactive,27.8 µM (active),inactive,inactive,inactive,inactive,inactive,inactive,inactive,inactive,,,,,,,,,
c1ccc(-c2ccccn2)nc1,inactive,,inactive,inactive,inactive,inactive,inactive,inactive,inactive,inactive,inactive,,,,,,,,
CCOC(F)(F)C(F)(F)C(F)(F)C(F)(F)F,inactive,,inactive,inactive,inactive,inactive,inactive,inactive,inactive,inactive,inactive,,,,,,,,
O=C1Nc2ccccc2C1(c1ccc(O)cc1)c1ccc(O)cc1,,,inactive,inactive,,inactive,,inactive,,,inactive,70.7 µM (active),63.9 µM (active),27.2 µM (active),61.7 µM (active),40.9 µM (active),,,
CN1C(=O)N(C)C(O)C1O (configuration not stated),inactive,,inactive,inactive,inactive,inactive,inactive,inactive,inactive,inactive,inactive,,,,,,,,
CCCCC/C=C\CCC=O,inactive,27.8 µM (active),inactive,inactive,inactive,inactive,inactive,inactive,inactive,inactive,,,,,,,,,
O=S1(=O)OC(c2ccc(O)cc2)(c2ccc(O)cc2)c2ccccc21,inactive,13.9 µM (active),inactive,inactive,inactive,inactive,inactive,inactive,inactive,inactive,,,,,,,,,
CCCCOCCOC(=O)COc1nc(Cl)c(Cl)cc1Cl,inactive,,inactive,inactive,inactive,inactive,inactive,inactive,inactive,inactive,inactive,,,,,,,,
Cc1cc(C)c(C)c(O)c1,inactive,42.3 µM (active),inactive,inactive,inactive,inactive,inactive,inactive,inactive,inactive,,,,,,,,,
O=c1c2ccccc2nnn1CCl,inactive,7.09 µM (active),inactive,inactive,inactive,inactive,inactive,inactive,inactive,inactive,,,,,,,,,
O=C(O)c1ccccc1Nc1cccc(C(F)(F)F)c1,inactive,5.5 µM (active),,,inactive,inactive,,inactive,,inactive,,,,26.5 µM (active),100 µM (active),,33 µM (active),100 µM (active),
CN(C)c1ccc(C(=N)c2ccc(N(C)C)cc2)cc1,,5.82 µM (active),inactive,,inactive,inactive,inactive,inactive,inactive,,,3.16 µM (active),,,,9.76 µM (active),,1.28 µM (active),
O=C(C=Cc1ccccc1)OCc1ccccc1,inactive,13.2 µM (active),inactive,inactive,inactive,inactive,inactive,inactive,inactive,inactive,,,,,,,,,
CCC(CO)CO,inactive,,inactive,inactive,inactive,inactive,inactive,inactive,inactive,inactive,inactive,,,,,,,,
CC/C=C\C/C=C\C/C=C\CCCCCCCC(=O)O,,181 µM (active),,,inactive,inactive,inactive,inactive,inactive,,,100 µM (active),,,,53.6 µM (active),40.1 µM (active),48.7 µM (active),
O=c1cc[nH]c(=S)[nH]1,inactive,,inactive,inactive,inactive,inactive,inactive,inactive,inactive,inactive,inactive,,,,,,,,
CCOC(=O)CC(C(C)=O)C(C)=O,inactive,,inactive,inactive,inactive,inactive,inactive,inactive,inactive,inactive,inactive,,,,,,,,
CCCC(C)CCC(C)=O (configuration not stated),inactive,,inactive,inactive,inactive,inactive,inactive,inactive,inactive,inactive,inactive,,,,,,,,
Nc1cccc(C(F)(F)F)c1,inactive,,inactive,inactive,inactive,inactive,inactive,inactive,inactive,inactive,inactive,,,,,,,,
COC(=O)c1cc(Cl)ccc1[N+](=O)[O-],inactive,76.1 µM (active),inactive,inactive,inactive,inactive,inactive,inactive,inactive,inactive,,,,,,,,,
NC(=O)c1ccccc1O,inactive,,inactive,inactive,inactive,inactive,inactive,inactive,inactive,inactive,inactive,,,,,,,,
O=[N+]([O-])c1ccc(CO)cc1,inactive,5.54 µM (active),inactive,inactive,inactive,inactive,inactive,inactive,inactive,inactive,,,,,,,,,
CN(C)CCCN(C)C,inactive,,inactive,inactive,inactive,inactive,inactive,inactive,inactive,inactive,inactive,,,,,,,,

Compound,outcome [1],AC50 [2],outcome [3],outcome [4],outcome [5],outcome [6],outcome [7],outcome [8],outcome [9],outcome [10],outcome [2],AC50 [1],AC50 [5],AC50 [7],AC50 [9],AC50 [10],AC50 [3],AC50 [4],AC50 [6]
CCCCCCCC/C=C\CCCCCCCC(=O)O,inactive,,inactive,inactive,inactive,inactive,inactive,inactive,inactive,inactive,inactive,,,,,,,,
CC1=CC[C@H]2C[C@@H]1C2(C)C,inactive,,inactive,inactive,inactive,inactive,inactive,inactive,inactive,inactive,inactive,,,,,,,,
O=S(=O)(O)c1ccc2cc(O)c(S(=O)(=O)O)cc2c1,,,inactive,inactive,inactive,inactive,inactive,inactive,inactive,,inactive,151 µM (active),,,,66.9 µM (active),,,
Cc1cccc(N)n1,inactive,,inactive,inactive,inactive,inactive,inactive,inactive,inactive,inactive,inactive,,,,,,,,
COc1cc(NC(=O)CC(C)=O)c(OC)cc1Cl,inactive,31.5 µM (active),inactive,inactive,inactive,inactive,inactive,inactive,inactive,inactive,,,,,,,,,
CC(=O)Nc1ccc2c(c1)Cc1cc(NC(C)=O)ccc1-2,inactive,,inactive,inactive,inactive,inactive,inactive,inactive,inactive,inactive,inactive,,,,,,,,
Clc1nc2ccccc2s1,inactive,,inactive,inactive,inactive,inactive,inactive,inactive,inactive,inactive,inactive,,,,,,,,
NNC(=O)c1cccc(C(=O)NN)c1,inactive,,inactive,inactive,inactive,inactive,inactive,,inactive,inactive,inactive,,,,,,,,
OCCNCc1ccccc1,inactive,,inactive,inactive,inactive,inactive,inactive,inactive,inactive,inactive,inactive,,,,,,,,
CO[Si](OC)(OC)c1ccccc1,inactive,,inactive,inactive,inactive,inactive,inactive,inactive,inactive,inactive,inactive,,,,,,,,
O=C(Nc1cccc(C(F)(F)F)c1)c1cc(Br)cc(Br)c1O,,,inactive,,,,,inactive,,,inactive,78.9 µM (active),79.3 µM (active),21.5 µM (active),43.9 µM (active),128 µM (active),,2.29 µM (active),100 µM (active)
O=C(Nc1ccccc1)c1ccccc1O,inactive,27.4 µM (active),,inactive,inactive,inactive,inactive,inactive,inactive,inactive,,,,,,,100 µM (active),,
CCCCCc1ccc(Cl)cc1,inactive,,,inactive,inactive,,inactive,,inactive,inactive,inactive,,,,,,25.9 µM (active),,177 µM (active)
COC(=O)c1sccc1S(N)(=O)=O,inactive,79.3 µM (active),inactive,inactive,inactive,inactive,inactive,inactive,inactive,inactive,,,,,,,,,
C/C=C\C/C=C/CCCCCCCCOC(C)=O,,26.2 µM (active),inactive,inactive,inactive,inactive,inactive,inactive,,,,100 µM (active),,,69.7 µM (active),74.8 µM (active),,,
OC1CCCC1,inactive,48.8 µM (active),inactive,inactive,inactive,inactive,inactive,inactive,inactive,inactive,,,,,,,,,
CC=C1CC2C=CC1C2 (configuration not stated),inactive,3.1 µM (active),inactive,inactive,inactive,inactive,inactive,inactive,inactive,inactive,,,,,,,,,
CCCC(=O)OCc1ccccc1,inactive,,inactive,inactive,inactive,inactive,inactive,inactive,inactive,inactive,inactive,,,,,,,,
C=CC=CC=CCCCCC,inactive,6.94 µM (active),inactive,inactive,inactive,inactive,inactive,,inactive,inactive,,,,,,,,,
CCCNC(=O)NS(=O)(=O)c1ccc(Cl)cc1,inactive,,inactive,inactive,inactive,inactive,inactive,inactive,inactive,inactive,inactive,,,,,,,,
COCC(C)N (configuration not stated),inactive,83.6 µM (active),inactive,inactive,inactive,inactive,inactive,inactive,inactive,inactive,,,,,,,,,
O=C(O)CCCC[C@@H]1SC[C@@H]2NC(=O)N[C@@H]21,inactive,,inactive,inactive,inactive,inactive,inactive,inactive,inactive,inactive,inactive,,,,,,,,
CCCCCCCC(C)=O,inactive,,inactive,inactive,inactive,inactive,inactive,inactive,inactive,inactive,inactive,,,,,,,,
CC(C)(Oc1ccc(C2CC2(Cl)Cl)cc1)C(=O)O (configuration not stated),inactive,41.1 µM (active),,inactive,inactive,inactive,inactive,inactive,inactive,inactive,,,,,,,48.3 µM (active),,
S=C(NC1CCCCC1)NC1CCCCC1,inactive,4.14 µM (active),inactive,inactive,inactive,inactive,inactive,inactive,inactive,inactive,,,,,,,,,
